Here are results for seven compounds from ChEMBL document CHEMBL1961873, “Compounds: GSK PKIS; Assays: Nanosyn kinase panel” (2012).

The target of experiment [1] is Glycogen synthase kinase-3 beta (Homo sapiens) (UniProt P49841). Particulars: at 1 µM.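 Further: reported values are mean percent inhibition of GSK3B.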
Experiment [2] deals with Homeodomain-interacting protein kinase 1 (Homo sapiens) (UniProt Q86Z02). The conditions noted are these: at 0.1 µM.
For experiment [3] the target is unchanged. Particulars: at 1 µM.
Experiment [4] has as its target T1, Homeodomain-interacting protein kinase 4 (Homo sapiens) (UniProt Q8NE63).
T1 sequence (whole entry): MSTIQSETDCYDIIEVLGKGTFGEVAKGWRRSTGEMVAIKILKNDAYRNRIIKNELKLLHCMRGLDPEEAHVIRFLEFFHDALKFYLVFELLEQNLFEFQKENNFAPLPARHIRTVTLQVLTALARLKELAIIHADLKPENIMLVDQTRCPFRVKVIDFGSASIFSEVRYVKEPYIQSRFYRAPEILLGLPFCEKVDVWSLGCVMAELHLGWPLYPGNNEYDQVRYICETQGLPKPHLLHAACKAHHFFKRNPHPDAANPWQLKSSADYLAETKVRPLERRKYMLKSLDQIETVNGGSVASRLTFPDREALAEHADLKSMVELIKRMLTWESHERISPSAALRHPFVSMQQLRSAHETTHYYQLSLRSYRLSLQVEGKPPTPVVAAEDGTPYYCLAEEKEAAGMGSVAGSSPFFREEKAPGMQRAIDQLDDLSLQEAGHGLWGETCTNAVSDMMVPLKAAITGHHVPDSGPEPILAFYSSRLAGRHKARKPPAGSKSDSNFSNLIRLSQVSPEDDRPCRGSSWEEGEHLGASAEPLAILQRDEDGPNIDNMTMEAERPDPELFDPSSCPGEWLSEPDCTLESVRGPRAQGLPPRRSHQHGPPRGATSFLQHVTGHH
The conditions noted are these: at 0.1 µM.

The target in experiment [5] is T1, Homeodomain-interacting protein kinase 4 (Homo sapiens). Particulars: at 1 µM.
In experiment [6] the target is Mitogen-activated protein kinase 9 (Homo sapiens) (UniProt P45984). Particulars: at 0.1 µM.
Experiment [7] has the same target. Particulars: at 1 µM.
Experiment [8] deals with Mitogen-activated protein kinase 1 (Homo sapiens) (UniProt P28482). The conditions noted are these: at 0.1 µM.
For experiment [9] the target is unchanged. Particulars: at 1 µM.
Experiment [10] deals with Mitogen-activated protein kinase 3 (Homo sapiens) (UniProt P27361). The conditions noted are these: at 0.1 µM.
Experiment [11] shares this target. Particulars: at 1 µM.
The target of experiment [12] is SRSF protein kinase 3 (Homo sapiens) (UniProt Q9UPE1). Particulars: at 0.1 µM.
For experiment [13] the target is unchanged. The conditions noted are these: at 1 µM.
In experiment [14] the target is Mitogen-activated protein kinase 14 (Homo sapiens) (UniProt Q16539). Particulars: at 0.1 µM.
The target is the same in experiment [15]. Particulars: at 1 µM.
Experiment [16] concerns the target Mitogen-activated protein kinase 11 (Homo sapiens) (UniProt Q15759). The conditions noted are these: at 0.1 µM.
Experiment [17] shares this target. Particulars: at 1 µM.
The target in experiment [18] is T2, Mitogen-activated protein kinase 13 (Homo sapiens) (UniProt O15264).
T2 sequence (whole entry): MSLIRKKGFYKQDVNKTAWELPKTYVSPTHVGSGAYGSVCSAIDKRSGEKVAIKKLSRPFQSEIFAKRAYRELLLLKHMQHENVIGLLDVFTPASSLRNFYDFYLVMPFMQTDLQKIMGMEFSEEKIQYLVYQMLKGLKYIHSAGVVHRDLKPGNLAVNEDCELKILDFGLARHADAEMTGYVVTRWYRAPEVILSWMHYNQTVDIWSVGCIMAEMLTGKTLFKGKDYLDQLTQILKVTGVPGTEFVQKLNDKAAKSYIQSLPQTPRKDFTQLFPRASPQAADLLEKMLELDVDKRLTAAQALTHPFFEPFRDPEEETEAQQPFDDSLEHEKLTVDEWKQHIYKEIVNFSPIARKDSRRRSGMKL
Particulars: at 0.1 µM.

The target of experiment [19] is T2, Mitogen-activated protein kinase 13 (Homo sapiens). The conditions noted are these: at 1 µM.
Experiment [20] deals with T3, Mitogen-activated protein kinase 12 (Homo sapiens) (UniProt P53778).
T3 sequence (whole entry): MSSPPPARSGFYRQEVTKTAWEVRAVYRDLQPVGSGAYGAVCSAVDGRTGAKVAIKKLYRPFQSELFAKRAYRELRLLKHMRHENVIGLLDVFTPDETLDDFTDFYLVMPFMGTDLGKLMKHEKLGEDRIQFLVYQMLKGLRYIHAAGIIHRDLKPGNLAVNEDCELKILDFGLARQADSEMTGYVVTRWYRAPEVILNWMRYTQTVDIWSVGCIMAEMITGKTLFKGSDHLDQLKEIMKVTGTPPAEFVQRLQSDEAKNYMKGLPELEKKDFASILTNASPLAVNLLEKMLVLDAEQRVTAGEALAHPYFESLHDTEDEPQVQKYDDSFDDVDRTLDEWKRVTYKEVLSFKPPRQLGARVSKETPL
The conditions noted are these: at 0.1 µM.

Where “and” joins values, the source holds several entries; their conditions need not be identical. Identical values can stand only once.

Chain of Mitogen-activated protein kinase 9 (Homo sapiens) (P45984 whole entry, looked up): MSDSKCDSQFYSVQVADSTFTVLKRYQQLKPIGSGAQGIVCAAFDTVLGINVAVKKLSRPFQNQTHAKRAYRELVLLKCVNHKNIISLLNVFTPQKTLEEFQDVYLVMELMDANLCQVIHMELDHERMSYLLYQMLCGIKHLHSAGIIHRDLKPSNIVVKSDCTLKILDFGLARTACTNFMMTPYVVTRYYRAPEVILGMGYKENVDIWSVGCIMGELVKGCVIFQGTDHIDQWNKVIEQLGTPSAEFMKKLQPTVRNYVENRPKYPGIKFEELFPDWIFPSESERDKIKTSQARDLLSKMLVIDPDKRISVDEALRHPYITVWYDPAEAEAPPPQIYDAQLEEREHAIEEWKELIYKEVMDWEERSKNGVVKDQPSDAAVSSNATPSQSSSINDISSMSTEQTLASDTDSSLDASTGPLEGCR
Chain of Mitogen-activated protein kinase 3 (Homo sapiens) (P27361 whole entry): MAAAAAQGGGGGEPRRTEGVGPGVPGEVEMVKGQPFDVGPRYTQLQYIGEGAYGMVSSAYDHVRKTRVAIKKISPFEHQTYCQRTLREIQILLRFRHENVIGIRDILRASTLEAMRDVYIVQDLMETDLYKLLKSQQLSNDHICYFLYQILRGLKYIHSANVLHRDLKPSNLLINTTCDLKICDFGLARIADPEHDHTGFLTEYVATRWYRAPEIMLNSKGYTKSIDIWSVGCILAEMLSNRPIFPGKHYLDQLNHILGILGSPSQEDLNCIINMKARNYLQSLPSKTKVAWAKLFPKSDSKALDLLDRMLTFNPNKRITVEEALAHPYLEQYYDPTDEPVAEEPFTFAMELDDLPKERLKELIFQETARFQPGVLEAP
Chain of SRSF protein kinase 3 (Homo sapiens) (Q9UPE1 whole entry): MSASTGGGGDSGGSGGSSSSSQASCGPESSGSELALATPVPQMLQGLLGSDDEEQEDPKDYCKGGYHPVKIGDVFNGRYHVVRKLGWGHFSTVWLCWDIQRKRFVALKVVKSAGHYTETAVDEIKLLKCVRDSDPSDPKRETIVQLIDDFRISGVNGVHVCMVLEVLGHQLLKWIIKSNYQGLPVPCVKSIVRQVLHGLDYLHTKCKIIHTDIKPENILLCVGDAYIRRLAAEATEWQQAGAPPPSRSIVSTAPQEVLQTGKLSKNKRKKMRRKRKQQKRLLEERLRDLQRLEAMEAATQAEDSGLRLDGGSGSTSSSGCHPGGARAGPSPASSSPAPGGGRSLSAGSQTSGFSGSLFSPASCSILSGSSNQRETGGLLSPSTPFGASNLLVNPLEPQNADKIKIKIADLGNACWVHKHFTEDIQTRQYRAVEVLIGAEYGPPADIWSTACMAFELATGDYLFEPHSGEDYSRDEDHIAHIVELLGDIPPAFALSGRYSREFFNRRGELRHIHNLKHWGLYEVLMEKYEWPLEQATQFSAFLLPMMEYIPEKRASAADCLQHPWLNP
Chain of Glycogen synthase kinase-3 beta (Homo sapiens) (P49841 whole entry, looked up): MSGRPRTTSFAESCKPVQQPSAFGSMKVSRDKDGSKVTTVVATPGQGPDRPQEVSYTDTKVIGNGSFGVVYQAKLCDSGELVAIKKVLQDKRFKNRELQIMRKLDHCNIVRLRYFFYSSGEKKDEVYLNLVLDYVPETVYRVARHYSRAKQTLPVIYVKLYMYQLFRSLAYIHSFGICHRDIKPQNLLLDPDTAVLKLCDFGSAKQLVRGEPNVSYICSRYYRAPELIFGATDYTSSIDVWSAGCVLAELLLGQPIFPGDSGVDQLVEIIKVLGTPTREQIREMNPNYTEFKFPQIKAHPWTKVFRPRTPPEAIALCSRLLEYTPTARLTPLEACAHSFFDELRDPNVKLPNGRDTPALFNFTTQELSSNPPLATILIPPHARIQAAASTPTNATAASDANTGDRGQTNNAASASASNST
Chain of Homeodomain-interacting protein kinase 1 (Homo sapiens) (Q86Z02 whole entry, looked up): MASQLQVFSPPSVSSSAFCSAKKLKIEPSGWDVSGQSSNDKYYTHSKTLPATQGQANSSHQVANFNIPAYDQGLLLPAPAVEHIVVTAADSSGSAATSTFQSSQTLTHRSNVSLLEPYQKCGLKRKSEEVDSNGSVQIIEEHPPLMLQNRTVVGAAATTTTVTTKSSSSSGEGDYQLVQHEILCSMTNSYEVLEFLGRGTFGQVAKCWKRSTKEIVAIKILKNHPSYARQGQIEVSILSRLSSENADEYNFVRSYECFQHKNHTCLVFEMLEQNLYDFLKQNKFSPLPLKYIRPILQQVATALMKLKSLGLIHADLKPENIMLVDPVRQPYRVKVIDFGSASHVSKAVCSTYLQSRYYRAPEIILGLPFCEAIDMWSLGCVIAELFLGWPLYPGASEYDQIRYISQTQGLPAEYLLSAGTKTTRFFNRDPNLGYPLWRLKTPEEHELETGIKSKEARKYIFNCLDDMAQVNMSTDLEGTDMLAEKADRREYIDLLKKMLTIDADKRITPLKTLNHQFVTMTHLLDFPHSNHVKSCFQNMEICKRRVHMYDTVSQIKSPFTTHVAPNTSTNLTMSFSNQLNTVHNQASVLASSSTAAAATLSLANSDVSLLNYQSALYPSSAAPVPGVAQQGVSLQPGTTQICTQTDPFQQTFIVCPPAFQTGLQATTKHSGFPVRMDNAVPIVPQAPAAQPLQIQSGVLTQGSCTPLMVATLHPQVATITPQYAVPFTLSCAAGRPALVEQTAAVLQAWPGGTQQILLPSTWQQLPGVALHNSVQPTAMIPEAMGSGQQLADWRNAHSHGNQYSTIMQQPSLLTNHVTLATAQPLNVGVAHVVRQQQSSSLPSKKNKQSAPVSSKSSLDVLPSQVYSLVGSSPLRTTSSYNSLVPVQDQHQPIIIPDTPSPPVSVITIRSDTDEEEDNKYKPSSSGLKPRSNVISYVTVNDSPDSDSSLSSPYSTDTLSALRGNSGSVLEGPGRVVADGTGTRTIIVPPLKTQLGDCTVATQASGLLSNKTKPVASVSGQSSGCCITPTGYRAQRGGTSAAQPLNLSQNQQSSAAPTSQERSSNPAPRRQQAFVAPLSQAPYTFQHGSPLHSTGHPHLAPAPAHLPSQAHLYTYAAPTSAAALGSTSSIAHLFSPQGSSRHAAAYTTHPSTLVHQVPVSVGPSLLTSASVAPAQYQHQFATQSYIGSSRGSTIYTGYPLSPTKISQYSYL
Chain of Mitogen-activated protein kinase 11 (Homo sapiens) (Q15759 whole entry): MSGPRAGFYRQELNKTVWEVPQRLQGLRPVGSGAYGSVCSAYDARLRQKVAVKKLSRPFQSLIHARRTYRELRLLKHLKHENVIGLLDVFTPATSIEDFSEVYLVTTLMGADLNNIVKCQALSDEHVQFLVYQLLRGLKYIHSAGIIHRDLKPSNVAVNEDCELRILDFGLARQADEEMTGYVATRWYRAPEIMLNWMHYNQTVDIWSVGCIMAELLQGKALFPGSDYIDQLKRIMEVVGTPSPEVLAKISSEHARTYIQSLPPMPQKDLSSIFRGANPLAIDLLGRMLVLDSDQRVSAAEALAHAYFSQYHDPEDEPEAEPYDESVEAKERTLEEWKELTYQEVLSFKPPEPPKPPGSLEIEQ
Chain of Mitogen-activated protein kinase 14 (Homo sapiens) (Q16539 whole entry): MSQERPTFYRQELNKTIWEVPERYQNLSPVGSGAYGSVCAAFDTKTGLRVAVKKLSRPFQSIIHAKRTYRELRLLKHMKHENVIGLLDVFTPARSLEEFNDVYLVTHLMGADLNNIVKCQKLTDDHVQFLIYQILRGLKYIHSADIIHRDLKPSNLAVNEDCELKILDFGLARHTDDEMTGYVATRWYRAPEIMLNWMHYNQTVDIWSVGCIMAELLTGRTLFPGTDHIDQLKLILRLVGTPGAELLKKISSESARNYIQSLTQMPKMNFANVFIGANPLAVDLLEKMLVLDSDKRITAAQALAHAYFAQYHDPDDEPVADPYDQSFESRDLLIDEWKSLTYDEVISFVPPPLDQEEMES
Chain of Mitogen-activated protein kinase 1 (Homo sapiens) (P28482 whole entry): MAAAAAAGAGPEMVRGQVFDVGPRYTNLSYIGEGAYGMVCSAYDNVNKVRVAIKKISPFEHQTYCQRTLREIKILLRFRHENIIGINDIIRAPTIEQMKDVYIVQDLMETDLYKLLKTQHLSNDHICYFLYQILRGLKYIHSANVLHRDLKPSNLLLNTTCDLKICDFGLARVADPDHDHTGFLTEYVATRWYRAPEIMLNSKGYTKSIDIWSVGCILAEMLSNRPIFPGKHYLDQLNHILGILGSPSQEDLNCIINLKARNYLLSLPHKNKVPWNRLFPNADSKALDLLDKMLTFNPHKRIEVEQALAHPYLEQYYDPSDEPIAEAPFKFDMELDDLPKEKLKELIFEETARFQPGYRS

Usually inhibition stands for the drop in the measured response relative to a control, in per cent. As to `OCCCNc1nccc(-c2c(-c3ccc(F)cc3)nn3cc(C(F)(F)F)ccc23)n1`, the inhibition in [1] is 31.2%; in experiment [2], -0.49%; in experiment [3] it was 3.61%; in experiment [4], 3.13%; in [5] it was 6.59%; in [6] it was 14.8%. For the same compound, the inhibition was 59.7% in [7]; 1.24% in experiment [8]; 7.07% in experiment [9]; 1.68% in [10]; 5.6% in experiment [11]; 1.09% in experiment [12]. The inhibition in experiment [13] is 3.54%; in experiment [14], 64.4%; in experiment [15], 91%; in experiment [16] it was 22.7%; in [17] it was 68.7%; in experiment [18] it was 4.11%. The figures for the inhibition in experiment [19] and in experiment [20] were 3.39% and 3.46%, respectively.
In the case of `CN1CCN(Cc2ccc(-c3cc4ncnc(Nc5ccc(OCc6cccc(F)c6)c(Cl)c5)c4s3)o2)CC1`, the inhibition in experiment [1] was 4.12% and 11.3%; in experiment [2], -3.31% and 2.8%; in experiment [3], 0.3% and 2.78%; in experiment [4] it was -0.43% and 2.01%; in [5], 0.76% and 4.59%; in experiment [6], 0.58% and 7.12%. In addition, the inhibition was 2.65% and 8.42% in [7]; 9.37% and 6.21% in experiment [8]; 4.78% and 9.62% in experiment [9]; 2.39% and 7.04% in experiment [10]; 4.3% and 6.64% in experiment [11]; -2.01% and -2.56% in experiment [12]. In addition, the inhibition is -1.87% and -0.88% in [13]; 11.4% and 3.49% in experiment [14]; 11.9% and 8.59% in experiment [15]; 7.76% and 7.78% in experiment [16]; 11.5% and 9.04% in experiment [17]; 2.21% and 1.13% in experiment [18]. Moreover, the inhibition in [19] is 1.76% and 5.79%; in [20] it was 1.79% and 3.59%.
Turning to `Cn1c(-c2nonc2N)nc2cnccc21`, the inhibition in [1] was determined as 41.6%; in experiment [2] it was 0.83%; in experiment [3], 13.9%; in experiment [4], 0.63%; in experiment [5], 4.4%; in [6], 0.7%. The inhibition is 4.16% in experiment [7]; -1.97% in [8]; 2.95% in [9]; 0.55% in experiment [10]; 3.9% in [11]; -1.11% in experiment [12]. The inhibition was -2.32% in [13]; 3.4% in [14]; 6.34% in experiment [15]; 3.09% in experiment [16]; 0.59% in [17]; 2.23% in experiment [18]. Further, the figures for the inhibition in experiment [19] and in experiment [20] were 2.42% and 2.62%, respectively.
As to `c1ccc(-c2n[nH]cc2-c2ccnc(-c3ccc(OCCn4ccnc4)cc3)c2)nc1`, the inhibition was 4.83% in experiment [1]; -0.98% in experiment [2]; -1.32% in [3]; -0.24% in experiment [4]; 2.03% in [5]; 2.7% in [6]. For the same compound, the inhibition was 8.69% in experiment [7]; 1.6% in experiment [8]; 1.52% in experiment [9]; 0.3% in experiment [10]; 1.75% in [11]; -3.24% in experiment [12]. Further, the inhibition in [13] was -1.72%; in experiment [14], 9.4%; in experiment [15], 36.8%; in experiment [16] it was 1.39%; in [17] it was 9.38%; in experiment [18], 0.51%. Moreover, the results for the inhibition in experiment [19] and in experiment [20] were 0.99% and 1.96%, respectively.
Turning to `O=C(Nc1n[nH]c2nnc(-c3cccnc3)cc12)C1CC1`, the inhibition turned out to be 81.5% in [1]; 33.6% in experiment [2]; 74% in experiment [3]; 0.58% in experiment [4]; 8.84% in experiment [5]; 0.33% in experiment [6]. The inhibition in [7] was 1.3%; in [8], 0.58%; in experiment [9], 2.75%; in [10], 0.53%; in experiment [11], 0.8%; in experiment [12], -0.02%. Also, the inhibition in experiment [13] is -4.68%; in [14] it was -0.2%; in [15], -1.37%; in [16], 0.57%; in [17], 2.39%; in [18], -0.07%. The results for the inhibition in [19] and in experiment [20] were 5.16% and 0.25%, respectively.
`CC1(C)CC(n2cnc(-c3ccc(F)cc3)c2-c2ccnc(N)n2)CC(C)(C)N1`: the inhibition was 6.07% in experiment [1]; -1.4% in experiment [2]; -0.7% in experiment [3]; -0.06% in experiment [4]; 1.62% in [5]; -1.22% in experiment [6]. For the same compound, the inhibition in [7] is 4.24%; in experiment [8] it was -0.07%; in experiment [9], -0.08%; in [10], 0.44%; in experiment [11], 1.92%; in experiment [12], -0.06%. For the same compound, the inhibition in [13] is -1.33%; in experiment [14], 64.5%; in [15], 77.6%; in [16], 13.6%; in [17], 55.7%; in experiment [18], 1.83%. Besides, the figures for the inhibition in experiment [19] and in [20] were 1.42% and 0.38%, respectively.
`CCN1CCC(C(=O)Nc2n[nH]c3nnc(-c4cccc(F)c4F)cc23)CC1`: the inhibition was 88.7% in experiment [1]; -1.08% in experiment [2]; 2.33% in [3]; 0.85% in [4]; 4.09% in [5]; -0.81% in experiment [6]. For the same compound, the inhibition in [7] was 1.88%; in experiment [8], -0.1%; in [9], 0.83%; in experiment [10], -2.77%; in [11] it was -0.23%; in experiment [12], -0.64%. Also, the inhibition was -0.52% in [13]; -0.33% in experiment [14]; -0.72% in experiment [15]; 0.08% in experiment [16]; 0.51% in [17]; -1.52% in [18]. Further, the values for the inhibition in experiment [19] and in experiment [20] were -2.25% and -0.79%, respectively.
